Activity calls are given as the source filed them.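 The calls were made as follows, unless noted: active = compound that reduces growth-factor-driven endothelial tube area in a mixed cell culture, no cutoff stated; inactive = the rest.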

Experiment [1] can be described thus: Wnt pathway potentiators raising nuclear beta-catenin – imaging, WNT3A-conditioned medium, mouse C2C12, NPC library, primary screen (AID 1117326; in the data active = nuclear beta-catenin stimulation mostly above about 4.2%, no sharp cut-off; inactive = mostly below about 10%; also: reference of the scale not given here). As to conditions: stronger effect = higher value.
Experiment [2] is described as follows: stimulators of insulin release from INS-1E, primary screen, cell-based, 5 mM glucose, NPC library (AID 1117329;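 active = compound raises insulin release from rat beta cells at 5 mM glucose, no numeric limit stated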; also: reference of the scale not given here). As to conditions: rat INS-1E insulin secretion, at 10 µM, stronger effect = higher value.
A short description of experiment [3]: growth inhibition of GSK3B-pretreated HCT116 cells – cell-based, CellTiter-Glo, 0.2 to 20 µM (AID 1117336;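 active = compounds lowering colon cancer cell viability after pretreatment blocking the GSK3B kinase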). The conditions noted are these: HCT116 viability after GSK3B inhibitor, at 20 µM, stronger effect = higher value. On the technique in general: ATP-based viability assays read luminescence as a measure of living cells.
Experiment [4] is described as follows: inhibition of endothelial tube formation, primary screen, imaging, VEGF stimulated, CD31 staining, tube area, NPC library (AID 1117340). The conditions noted are these: VEGF-stimulated ADSC/ECFC co-culture, at 10 µM, stronger effect = higher value.
A short description of experiment [5]: GLP1 release stimulators, primary, NCI-H716, NPC library (AID 1117341;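 active = compound raises GLP1 secretion from the human gut endocrine cells, with no numeric limit stated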; also: reference of the scale not given here). The conditions noted are these: NCI-H716 cells, at 10 µM, stronger effect = higher value.
A short description of experiment [6]: HCT116 colon cancer cell growth inhibition, primary screen, CellTiter-Glo luminescence, NPC library (AID 1117342;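 active = compounds that lower survival of HCT116 colon cancer cells in the luminescence readout, no numeric limit stated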). The conditions noted are these: at 20 µM (top of the series).
Experiment [7] can be described thus: reduced SW480 viability measured with CellTiter-Glo, NPC library, primary (AID 1117343;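 active = compounds that lower viability of the colon cancer cells in the luminescence readout, with no numeric limit stated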). As to conditions: CellTiter-Glo luminescence; at 20 µM (top of the series).
A short description of experiment [8]: NPC library primary testing for decreased DLD-1 cell viability via CellTiter-Glo (AID 1117346;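 active = compounds that lower survival of DLD-1 colon cancer cells in the luminescence readout, no cutoff given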). As to conditions: DLD-1 viability, CellTiter-Glo luminescence; at 20 µM (top of the series).

As to `CN1CCc2cc(Cl)c(O)cc2[C@H]2c3ccccc3CC[C@@H]21`, the nuclear beta-catenin stimulation is 1.9% (inactive) in experiment [1] (at 10 µM) and 2.3% in experiment [1] (stimulation, at 2 µM). The insulin secretion stimulation in experiment [2] is 20.2% (active). Also, the viability decrease in experiment [3] is 16.1% (inactive). Besides, the tube area decrease in experiment [4] is 24.1% (inactive). Also, the GLP1 secretion stimulation in experiment [5] was 5.5% (inactive). Besides, the inhibition of viability in experiment [6] is 28.5% (inactive). Moreover, the values for the viability decrease (inhibition) in experiment [7] and in experiment [8] were 46.5% (inactive) and 21.2% (inactive), respectively.
On to `COc1cccc(C(=O)CCN[C@@H](C)[C@H](O)c2ccccc2)c1`, for which the nuclear beta-catenin stimulation is 20.8% (inactive) in experiment [1] (at 10 µM) and -0.6% in experiment [1] (stimulation, at 2 µM). For the same compound, the insulin secretion stimulation in experiment [2] was 8.8% (inactive). In experiment [3], the viability decrease was -1.3% (inactive). The tube area decrease in experiment [4] was 42% (active). In addition, the GLP1 secretion stimulation in experiment [5] was 0.7% (inactive). For the same compound, the inhibition of viability in experiment [6] is 2.3% (inactive). The viability decrease (inhibition) is 91.6% (active) in experiment [7] and 75.9% (active) in experiment [8].
On to `CC1(C)S[C@@H]2[C@H](N)C(=O)N2[C@@H]1C(=O)O`, for which the nuclear beta-catenin stimulation in experiment [1] (at 10 µM) is 0.4% (inactive); in experiment [1] (stimulation, at 2 µM), 3%. For the same compound, the insulin secretion stimulation in experiment [2] is -0.3% (inactive). For the same compound, in experiment [3], the viability decrease was -4.5% (inactive). The tube area decrease in experiment [4] is 7.5% (inactive). Besides, the GLP1 secretion stimulation in experiment [5] is 0% (inactive). Moreover, the inhibition of viability in experiment [6] is 2.1% (inactive). For the same compound, the results for the viability decrease (inhibition) in experiment [7] and in experiment [8] were 6.9% (inactive) and -4.4% (inactive), respectively.
On to `CCOP(=S)(OCC)O/N=C(\C#N)c1ccccc1`, for which the nuclear beta-catenin stimulation in experiment [1] (at 10 µM) was -0.3% (inactive); in experiment [1] (stimulation, at 2 µM), 0.3%. In addition, in experiment [2], the insulin secretion stimulation was -1.4% (inactive). Further, the viability decrease in experiment [3] was -25.2% (inactive). For the same compound, the tube area decrease in experiment [4] is -2.3% (inactive). Besides, the GLP1 secretion stimulation in experiment [5] was -1.1% (inactive). For the same compound, the inhibition of viability in experiment [6] was 0.2% (inactive). Also, the viability decrease (inhibition) in experiment [7] is 36.2% (inactive); in experiment [8], -6.4% (inactive).
In the case of `Cc1nnc2n1-c1sc(CCc3ccc(CC(C)C)cc3)cc1C(c1ccccc1Cl)=NC2C` (centres undefined), the nuclear beta-catenin stimulation is -1% (inactive) in experiment [1] (at 10 µM) and 3.8% in experiment [1] (stimulation, at 2 µM). Moreover, in experiment [2], the insulin secretion stimulation was 4.1% (inactive). The viability decrease in experiment [3] was 110% (active). Further, in experiment [4], the tube area decrease was 48.1% (active). For the same compound, the GLP1 secretion stimulation in experiment [5] was 20.1% (active). For the same compound, the inhibition of viability in experiment [6] was 113% (active). Further, the viability decrease (inhibition) was 134% (active) in experiment [7] and 102% (active) in experiment [8].
On to `O=c1c(C2CC(c3ccc(-c4ccc(Br)cc4)cc3)Cc3ccccc32)c(O)sc2ccccc12` (centres undefined), for which the nuclear beta-catenin stimulation in experiment [1] (at 10 µM) is 0% (inactive); in experiment [1] (stimulation, at 2 µM) it was -2.4%. Further, in experiment [2], the insulin secretion stimulation is 1.05% (inactive). Besides, the viability decrease in experiment [3] was 117% (active). Further, the tube area decrease in experiment [4] is 34.2% (inactive). The GLP1 secretion stimulation in experiment [5] is 4.8% (inactive). The inhibition of viability in experiment [6] is 123% (active). For the same compound, the viability decrease (inhibition) in experiment [7] is 157% (active); in experiment [8], 101% (active).
On to `c1cc2c(c(N3CCNCC3)c1)OCCO2`, for which the nuclear beta-catenin stimulation in experiment [1] (at 10 µM) was -1.4% (inactive); in experiment [1] (stimulation, at 2 µM) it was 0.7%. Moreover, in experiment [2], the insulin secretion stimulation was 1.8% (inactive). For the same compound, the viability decrease in experiment [3] is -14.9% (inactive). In addition, the tube area decrease in experiment [4] was -9.4% (inactive). Also, the GLP1 secretion stimulation in experiment [5] is -2.6% (inactive). Moreover, the inhibition of viability in experiment [6] was 3.6% (inactive). Also, the viability decrease (inhibition) in experiment [7] was 3.4% (active); in experiment [8], -7.5% (inactive).
Regarding `COC1CC(=C(c2cccs2)c2cccs2)C[N+](C)(C)C1` (centres undefined), the nuclear beta-catenin stimulation is -1.6% (inactive) in experiment [1] (at 10 µM) and 1.1% in experiment [1] (stimulation, at 2 µM). The insulin secretion stimulation in experiment [2] was 0.1% (inactive). For the same compound, the viability decrease in experiment [3] was -13.9% (inactive). Also, the tube area decrease in experiment [4] was 10.1% (inactive). The GLP1 secretion stimulation in experiment [5] is -0.6% (inactive). Besides, in experiment [6], the inhibition of viability is 8.3% (inactive). The viability decrease (inhibition) in experiment [7] is -2.9% (inactive); in experiment [8], -0.4% (inactive).
As for `CCCCCCCCCCCCNCCNCCNCC(=O)O`, the nuclear beta-catenin stimulation in experiment [1] (at 10 µM) was 92.8% (active); in experiment [1] (stimulation, at 2 µM), 1.1%. Besides, the insulin secretion stimulation in experiment [2] was -0.3% (inactive). Also, in experiment [3], the viability decrease was 98.8% (active). The tube area decrease in experiment [4] is 74.7% (active). In addition, the GLP1 secretion stimulation in experiment [5] is 2.6% (inactive). For the same compound, in experiment [6], the inhibition of viability was 99.3% (active). The viability decrease (inhibition) was 100% (active) in experiment [7] and 101% (active) in experiment [8].
As for `NCC(O)c1cccc(O)c1` (centres undefined), the nuclear beta-catenin stimulation in experiment [1] (at 10 µM) was -0.9% (inactive); in experiment [1] (stimulation, at 2 µM), 0.5%. In addition, the insulin secretion stimulation in experiment [2] was 0.5% (inactive). For the same compound, the viability decrease in experiment [3] was -15% (inactive). The tube area decrease in experiment [4] is -16.5% (inactive). Also, the GLP1 secretion stimulation in experiment [5] is 2.9% (inactive). In addition, the inhibition of viability in experiment [6] was 4.5% (inactive). In addition, the viability decrease (inhibition) was 4.3% (inactive) in experiment [7] and 5.4% (inactive) in experiment [8].
As to `CCC(=O)O[C@@H]1C=C2CCC3C(CCC4(C)C3CC[C@@H]4OC(=O)CC)C2CC1` (some centres undefined), the nuclear beta-catenin stimulation in experiment [1] (at 10 µM) was -0.9% (inactive); in experiment [1] (stimulation, at 2 µM) it was 1.3%. Besides, in experiment [2], the insulin secretion stimulation was 4.8% (inactive). Moreover, the viability decrease in experiment [3] is 7.6% (inactive). Further, the tube area decrease in experiment [4] is -11.8% (inactive). Also, the GLP1 secretion stimulation in experiment [5] is -4.4% (inactive). Besides, the inhibition of viability in experiment [6] is 21.4% (inactive). Besides, the viability decrease (inhibition) is 13.2% (inactive) in experiment [7] and 9.9% (inactive) in experiment [8].
Take `CC(Cc1ccccc1)NCc1ccccc1Cl` (centres undefined): the nuclear beta-catenin stimulation in experiment [1] (at 10 µM) is 0.1% (inactive); in experiment [1] (stimulation, at 2 µM), 0%. Moreover, the insulin secretion stimulation in experiment [2] was 10.2% (inactive). For the same compound, in experiment [3], the viability decrease is 26.5% (inactive). Besides, the tube area decrease in experiment [4] was -19.5% (inactive). Moreover, the GLP1 secretion stimulation in experiment [5] was 2.3% (inactive). Besides, the inhibition of viability in experiment [6] is 21.9% (inactive). Also, the viability decrease (inhibition) in experiment [7] was 51.1% (active); in experiment [8], 22.6% (inactive).
As for `Oc1c(Br)cc(Br)cc1Br`, the nuclear beta-catenin stimulation in experiment [1] (at 10 µM) is -0.6% (inactive); in experiment [1] (stimulation, at 2 µM) it was -0.3%. Further, the insulin secretion stimulation in experiment [2] is -0.4% (inactive). Further, the viability decrease in experiment [3] is -83.3% (inactive). Further, the tube area decrease in experiment [4] was 10% (inactive). The GLP1 secretion stimulation in experiment [5] is -3.7% (inactive). In experiment [6], the inhibition of viability was -18% (inactive). Further, the values for the viability decrease (inhibition) in experiment [7] and in experiment [8] were 32.1% (inactive) and 37.1% (inactive), respectively.
In the case of `O=C(NC(O)C(Cl)(Cl)Cl)NC(O)C(Cl)(Cl)Cl` (centres undefined), the nuclear beta-catenin stimulation in experiment [1] (at 10 µM) is 0.9% (inactive); in experiment [1] (stimulation, at 2 µM), -2.1%. Further, the insulin secretion stimulation in experiment [2] was 9.2% (inactive). In addition, the viability decrease in experiment [3] is -2.2% (inactive). Moreover, the tube area decrease in experiment [4] is 1.1% (inactive). In addition, the GLP1 secretion stimulation in experiment [5] was 0.1% (inactive). The inhibition of viability in experiment [6] was 7.9% (inactive). In addition, the viability decrease (inhibition) in experiment [7] is -28.2% (inactive); in experiment [8] it was -0.1% (inactive).
`CC(=O)O[C@H]1C[C@H](O[C@H]2[C@@H](O)C[C@H](O[C@@H]3[C@@H](O)C[C@H](O[C@H]4CC[C@@]5(C)[C@H](CC[C@@H]6[C@H]5C[C@@H](O)[C@]5(C)[C@@H](C7=CC(=O)OC7)CC[C@]65O)C4)O[C@@H]3C)O[C@@H]2C)O[C@H](C)[C@H]1O[C@@H]1O[C@H](CO)[C@@H](O)[C@H](O)[C@@H]1O`: the nuclear beta-catenin stimulation in experiment [1] (at 10 µM) is 1.6% (inactive); in experiment [1] (stimulation, at 2 µM), 0.9%. The insulin secretion stimulation in experiment [2] was 0.8% (inactive). For the same compound, in experiment [3], the viability decrease is 73.3% (active). Besides, the tube area decrease in experiment [4] is 108% (active). For the same compound, the GLP1 secretion stimulation in experiment [5] was -0.9% (inactive). Besides, the inhibition of viability in experiment [6] was 46.8% (active). In addition, the viability decrease (inhibition) in experiment [7] was 54.2% (active); in experiment [8], 55.1% (active).
With `CN1CCC(O)(c2ccc(F)cc2)C(C(=O)c2ccc(F)cc2)C1` (centres undefined), the nuclear beta-catenin stimulation in experiment [1] (at 10 µM) is 20.8% (inactive); in experiment [1] (stimulation, at 2 µM), 1.6%. Moreover, the insulin secretion stimulation in experiment [2] is 5% (inactive). The viability decrease in experiment [3] is -1.23% (inactive). Further, the tube area decrease in experiment [4] was 18% (inactive). Also, the GLP1 secretion stimulation in experiment [5] was 4.8% (inactive). Also, in experiment [6], the inhibition of viability was 4.35% (inactive). The viability decrease (inhibition) in experiment [7] is 87% (active); in experiment [8], 72.8% (active).

The values are drawn from PubChem BioAssay.
